GALK inh: qHTS Assay for Inhibitors of Human Galactokinase (GALK) | Potency, µM (doses to about 57.5 µM), for inactives: at the top dose activity change, negative = inhibition, hits mostly inhibitors | Purified GALK, Kinase-Glo residual ATP luminescence | hit rate 0.007% among 270,000 | AID 1868, 2009 | P51570; also: % is scaled to controls: 0 for no effect and ±100 for the full control effect
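ATP-depletion format; final 35 uM ATP, 100 uM D-galactose, 5 nM enzyme; pH 8.0 HEPES/Mg2+ buffer; 60 min RT; luminescence read 10 min after detection reagent.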
Eya2 inh: qHTS Assay for Inhibitors of the Phosphatase Activity of Eya2. Protein phosphatase EYA2 (Homo sapiens), O00167. recombinant Eya2, OMFP fluorescence dephosphorylation (OMFP is methylfluorescein phosphate). Potency, µM (highest dose often 76.9 µM), inactives show top-dose activity, negative = inhibition, usual class: inhibitors. hit rate 0.006% among 330,000; also: % is scaled to controls: 0 for no effect and ±100 for the full control effect
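Eya2 protein (added as 0.2 uM solution) was preincubated with compound for 10 min at ambient temperature in 50 mM HEPES pH 7.5, 50 mM NaCl, 5 uM MgCl2, 0.05% BSA, 1 mM DTT. OMFP (added at 50 uM) then reacted 10 min; fluorescence read at 485/525 nm.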
ClpP mod: qHTS Assay for Activators of ClpP | ATP-dependent Clp protease proteolytic subunit (Bacillus subtilis (strain 168)), P80244 | purified B. subtilis ClpP, FRET peptide cleavage, 20 min | Potency, µM (top dose mostly 57.5 µM), without a hit: top-dose activity change, negative = active | hit rate 1.9% among 340,000; active = well fitted falling curve with a large enough effect; inconclusive = small, poorly fitted or top-dose-only effect; inactive = no such curve, though single readings can be large or run the other way; also: the source files actives as falling curves though it sought activators and does not explain the sign; nearly all actives have a fitted effect of over 65% in size
Target sequence (P80244 whole entry, looked up): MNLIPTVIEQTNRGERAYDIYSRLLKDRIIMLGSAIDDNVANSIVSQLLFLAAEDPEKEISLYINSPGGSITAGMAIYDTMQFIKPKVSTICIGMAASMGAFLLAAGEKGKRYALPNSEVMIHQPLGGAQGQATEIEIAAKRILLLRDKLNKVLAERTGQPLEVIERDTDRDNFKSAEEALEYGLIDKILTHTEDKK
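ClpP 10 microg/mL final, pH 8 Tris/KCl buffer with BSA, glycerol, Tween-20; compound pinned in; FRET-FV substrate; RT 20 min; Ex320/Em430; ΔFRET vs ADEP 5.8 microM, DMSO, no enzyme.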
USP2a block: qHTS Assay for Inhibitors of Ubiquitin-specific Protease USP2a Using CHOP2 as the Reporter. AID 463254, 2010. USP2 core, Ub-CHOP2 coupled fluorogenic reporter, 485/531. Potency, µM (top dose mostly 38.3 µM), without a hit: at the top dose activity change, negative = inhibition, most hits filed as inhibitors. hit rate 0.01% among 330,000;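 also: plate controls were DMSO wells for no effect and full inhibition by NEM control for full effect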
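USP2 core (10nM final) preincubated 30min RT with compound in 20mM Tris-HCl pH 8.0, 2mM CaCl2, 2mM beta-mercaptoethanol, 0.05% CHAPS; 25nM Ub-CHOP2 plus 25nM reporter substrate added, fluorescence (Ex485/Em531) read after 60min.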
The depositor's hits bear a star; ? = inconclusive; . = not tested or not shown; ! = not confirmed by another sample; [ ] = another dose, or the depositor's remark. Shown is part of a subset that was picked to be rich in hits. Unless noted, calls follow the shape of the dose curve; as a rule, active = well fitted inhibition curve with a large enough effect; inconclusive = small, poorly fitted or top-dose-only effect, or effect the other way; inactive = flat fitted curve, though single readings scatter. Potency is read from the fitted curve at half-maximal effect.

SMILES | GALK inh | Eya2 inh | ClpP mod | USP2a block
O=C1c2cccc3cccc(c23)C(=O)N1c1nncs1 | 3% | -14%[15.4 µM] | 16µM* | 5%
COC(=O)CSc1nc(-c2ccc(C)cc2)c2c(c1C#N)CCCC2 | -2% | -5% | 28µM* | 0%
c1csc(-c2ccc3ccccc3n2)c1 | -2% | -7% | 14µM* | 0%
Cc1ccc(-n2nnnc2SCC(=O)N2Cc3ccccc3CC2C(=O)O)cc1 (stereo not given) | 3% | -1% | -1% | 3%
CCOc1ccccc1CNC(=O)c1cc2oc3ccccc3c2n1CC | -1% | 11% | 32µM*! | 0%
COc1ccc(CN(Cc2cc3cc(C)ccc3[nH]c2=O)C(=O)N(C)C)cc1 | -2% | 26% | ? | ?
CCOc1ccc2oc(C(=O)OCC(=O)N3CCCC(C)C3)c(C)c2c1 (stereo not given) | . | 8% | 28µM* | 4%
COc1c2ccoc2nc2c(OC)cccc12 | 1% | 7% | 16µM* | 12%
Cc1ccc(NS(=O)(=O)c2ccc(Cl)c(C(=O)Nc3ccccc3-c3nc4ccccc4[nH]3)c2)cc1C | 3% | 9% | 35µM* | -2%
O=S(=O)(c1ccc(S(=O)(=O)N2CCN(C3CCCCC3)CC2)cc1)N1CCCCCC1 | 0% | 4% | 0% | 0%
CCn1cc(C(=O)NCc2ccco2)c(=O)c2cc(F)c(N3CCN(C(=O)c4ccco4)CC3)cc21 | -2% | -34% | 28µM* | 1%
Cc1ccc(CC(C)(O)CC(C)(O)Cc2ccc(C)cc2)cc1 (stereo not given) | . | . | -7% | .
Cc1cc(C)cc(OCC(=O)N(Cc2ccc(N(C)C)cc2)C2CCS(=O)(=O)C2)c1 (stereo not given) | 5% | -27% | 22µM* | 1%
COc1ccccc1-n1cnc(N)c1C(C)=O | -4% | -21% | 0% | -1%
COC(=O)C1=C(C)NC2=C(C(=O)CCC2)C1c1cn(Cc2ccc(Cl)cc2Cl)nc1-c1ccccc1 (stereo not given) | 0% | 16% | 18µM* | 1%
CCCCn1cc(S(=O)(=O)c2ccc(CC)cc2)c(=O)c2cc(F)c(N3CCCC(C)C3)cc21 (stereo not given) | . | . | 16µM* | .
O=C(O)C(SC(C(=O)O)c1ccccc1)c1ccccc1 (stereo not given) | . | . | 28µM* | .
Cc1ccc(CNS(=O)(=O)c2cc(F)ccc2CN2C(=O)c3cccnc3C2=O)o1 | -12% | 6% | 0% | 3%
Cc1cc(C)n(CC(=O)N/N=C/c2cccs2)n1 | 2% | 8% | 0% | 2%
CCCCCCOC1(c2ccccc2)OC(=O)c2ccccc21 (stereo not given) | -1% | -13% | 3% | -2%
CCOC(=O)c1nn(-c2ccccc2C)c2nc(-c3ccc(Cl)cc3)c(C#N)c(=O)n12 | 1% | 7% | 32µM* | 3%
O=C(NCCCN1CCCC1=O)c1cc(S(=O)(=O)N2CCN(c3ccccc3)CC2)ccc1Cl | . | . | 28µM* | .
NC(=O)COc1ccc2cc(-c3ccc(F)cc3)c(=O)oc2c1 | 0% | 1% | . | 1%
COc1ccccc1CSc1nc2n(n1)C(c1ccccc1)C(C(=O)Nc1ccc(C)cc1)=C(C)N2 (stereo not given) | . | . | -6% | .
CCc1nc2c(OCC(=O)C(C)(C)C)cccn2c1N(C=O)Cc1ccc(OC)cc1 | . | . | 1% | .
SMILES | GALK inh | Eya2 inh | ClpP mod | USP2a block
CC(NC(=O)Nc1cccc(F)c1)c1ccc2c(c1)OCO2 (stereo not given) | 4% | -2% | -2% | -2%
CCOC(=O)N1CCN(C(=O)c2cn(C)c(=O)c3c2c2ccccc2n3C)CC1 | 2% | 20% | 14µM* | -2%
CCc1ccc(NC(=O)c2ccc3c(c2)c(C)c(C)n3Cc2ccccc2)cc1 | . | . | 22µM* | .
C=C(C)COc1ccc(-c2nc(N)ncc2Oc2ccccc2OC)c(O)c1 | -4% | 9% | -1% | 1%
N#Cc1nc(-c2ccc(OCc3ccccc3)cc2)oc1N1CCOCC1 | 0% | 27% | 28µM* | 1%
O=C(O)c1cccc(NS(=O)(=O)c2cccc3cccnc23)c1 | 2% | 32% | -1% | 1%
O=S(=O)(NCc1ccco1)c1cccc(S(=O)(=O)N2CCCCC2)c1 | -2% | -8% | -2% | -1%
CCOc1ccc(NC(=O)CCNC(=O)Cn2ccc3ccccc3c2=O)cc1 | 16% | 4% | 32µM* | 0%
O=C(NN1C(=O)c2ccc3c4c(ccc(c24)C1=O)CC3)c1ccc(Br)cc1 | 2% | 0% | 13µM* | 1%
